# Source: PubChem BioAssay (Tox21)
# Several values for one entry are separate records, joined by “and”; a condition that tells them apart may be missing. Equal values may be shown once. Inconclusive results are not listed. Where a call stands in place of a potency, no number is given. Some structures have more than one record in an assay (separate samples or runs), and their calls can disagree. Activity calls are given as the source filed them. Unless noted, calls follow the shape of the dose curve; as a rule, active = well fitted curve in the direction sought with a large enough effect in the repeat runs; inconclusive = weak or mixed curves; inactive = no such curve, though single readings can be large; an effect the other way counts as inactive or inconclusive.
# Columns and labels:
# [1] = qHTS assay to identify small molecule antagonists of the sonic hedgehog signaling (Shh) pathway (AID 1259369; calls by dose curve; also: nearly all actives have a fitted effect of over 45% in size; also: potency is read from the fitted curve at half-maximal effect); details: NIH/3T3 Gli1-Luc reporter, Shh antagonist, luminescence 24 h; series mostly up to 92.4 µM
# Summary of the method: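 NIH/3T3-derived 3T3Gli1-Luc cells with stably integrated Gli1-Luc reporter were preincubated 4hr at 37 C, then given compounds in DMSO plus Shh conditioned medium and incubated 24hr. Firefly luciferase luminescence read after 30min reagent at room temperature.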
# [2] = target: Estrogen receptor beta (Homo sapiens) (UniProt Q92731); test: qHTS assay to identify small molecule agonists of the estrogen receptor beta (ER-beta) signaling pathway (AID 1259377; active = well fitted activation curve with a large enough effect in the signal ratio in the repeat runs, not every such curve was filed as active; the % refers to the signal ratio; also: potency is read from the fitted curve at half-maximal effect); details: ER-beta-UAS-bla HEK293T, beta-lactamase FRET ratio, 16 h; series mostly up to 92.4 µM
# Summary of the method: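 Beta-lactamase reporter readout: fluorescence of LiveBLAzer B/G FRET substrate after 2 h at room temperature, following 16 h compound treatment of ER-beta-UAS-bla HEK293T cells at 37C in 2% charcoal-stripped FBS medium.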
# [3] = target: Estrogen receptor beta (Homo sapiens) (UniProt Q92731); test: qHTS assay to identify small molecule antagonists of the estrogen receptor beta (ER-beta) signaling pathway (AID 1259378; active = well fitted inhibition curve with a large enough effect in the signal ratio in the repeat runs, not every such curve was filed as active; the % refers to the signal ratio); details: ER-beta-UAS-bla HEK293T, beta-lactamase FRET ratio, 16 h; series mostly up to 92.4 µM
# Summary of the method: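 ER-beta-UAS-bla HEK293T cells in 2% charcoal-stripped FBS medium treated with compound plus 1nM final 17-beta-estradiol for 16 hr at 37C. Beta-lactamase reporter read by FRET substrate fluorescence after 2 hours at room temperature.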
# [4] = qHTS assay to identify small molecule agonists of the androgen receptor (AR) signaling pathway in the presence of an antagonist - cell viability counter screen (AID 1259379); details: MDA-kb2 viability, CellTiter-Fluor, 16 h; series mostly up to 92.4 µM; also: nearly all actives have a fitted effect of over 25% in size
# Summary of the method: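 MDA-kb2 human breast carcinoma cells (stable MMTV-luciferase, AR/GR responsive) were seeded 3,000 cells/well, pre-incubated 5 hr at 37C without CO2, then given 3.0uM nilutamide and compounds at 15 concentrations for 16 hr. Viability was read by CellTiter-Fluor fluorescence.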
# [5] = qHTS assay to identify small molecule antagonists of the estrogen receptor beta (ER-beta) signaling pathway - cell viability counter screen (AID 1259382); details: ER-beta-UAS-bla HEK293T viability, CellTiter-Glo luminescence, 16 h; series mostly up to 92.4 µM; also: nearly all actives have a fitted effect of over 55% in size
# Summary of the method: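 ER-beta-UAS-bla HEK293T cells (2,000/well, 2% charcoal-stripped FBS) were pre-incubated 6 hr at 37C, then given compound plus 1nM final 17-beta-estradiol for 16 hr. Viability was read in the same wells by CellTiter-Glo luminescence after 30 min at room temperature.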
# [6] = target: Estrogen receptor (Homo sapiens) (UniProt P03372); test: qHTS assay to identify small molecule agonists of the estrogen receptor alpha (ER-alpha) signaling pathway in the presence of an antagonist (AID 1259383; calls by dose curve; also: top concentration of the series differs between compounds; nearly all actives have a fitted effect of over 15% in size); details: VM7Luc4E2 cells, ERE-luciferase, +ICI-182,780, 22 h; series mostly up to 92.4 µM
# Summary of the method: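 VM7Luc4E2 cells (endogenous full-length ER-alpha, 4×ERE-luciferase) were precultured 5 days in phenol red-free medium with 10% charcoal-stripped FBS, given 10.0nM ICI-182,780 (final), then treated with compounds at 15 concentrations for 22hr at 37C; luminescence read with ONE-Glo.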
# [7] = qHTS assay to identify small molecule agonists or antagonists of the thyroid stimulating hormone receptor (TSHR) signaling pathway - wild type cell line counter screen (AID 1259384; calls by dose curve); details: HEK293 wild type, cAMP HTRF counter-screen, stronger effect = higher value; series mostly up to 92.4 µM
# Summary of the method: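 Wild-type Hek293 cells, 800/well, 18 h at 37C, then compound with Ro20-1724 for 30 min RT. cAMP by HTRF (cAMP-d2/anti-cAMP cryptate), 1 h RT, fluorescence read. 15 concentrations, triplicates.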
# [8] = target: Thyrotropin receptor (Homo sapiens) (UniProt P16473); test: qHTS assay to identify small molecule antagonists of the thyroid stimulating hormone receptor (TSHR) signaling pathway (AID 1259385; calls by dose curve; also: nearly all actives have a fitted effect of over 20% in size); details: TSHR-HEK293 cAMP HTRF, TSH-stimulated antagonist mode; series mostly up to 92.4 µM
# Summary of the method: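 TSHR-HEK293 cells (800/well) plated 18 h, then compounds with Ro20-1724 and TSH at 1.5 ng/mL final, 30 min at room temperature. cAMP quantified by HTRF (cAMP-d2/anti-cAMP-cryptate, 1 h); 15 concentrations in triplicate.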
# [9] = qHTS assay to identify small molecule agonists of the estrogen receptor alpha (ER-alpha) signaling pathway in the presence of an antagonist - cell viability counter screen (AID 1259386); details: VM7Luc4E2 viability, CellTiter-Fluor fluorescence, 22 h; series mostly up to 92.4 µM;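 also: cells exposed to compounds for 22 h at 37 °C before the viability read; nearly all actives have a fitted effect of over 30% in size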
# Summary of the method: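 VM7Luc4E2 cells (endogenous full-length ER-alpha, 4×ERE-luciferase) were held 5 days in phenol red-free medium with 10% charcoal-stripped FBS, plated, then given 10.0nM ICI-182,780 and compounds at 15 concentrations for 22hr at 37C; viability read by CellTiter-Fluor fluorescence.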
# [10] = target: Progesterone receptor (Homo sapiens) (UniProt P06401); test: qHTS assay to identify small molecule agonists of the progesterone receptor (PR) signaling pathway (AID 1346784; calls by dose curve; also: nearly all actives have a fitted effect of over 30% in size); details: PR-UAS-bla HEK293T, beta-lactamase FRET ratio, 16 h; series mostly up to 92.4 µM
# Summary of the method: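 HEK 293T PR-UAS-bla reporter cells, 2% charcoal-stripped FBS; 6 hr settle at 37C/5% CO2, compound (DMSO) 16 hr, LiveBLAzer B/G FRET substrate 2 hr RT, fluorescence intensity read.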
# [11] = qHTS assay to identify small molecule antagonists of the progesterone receptor (PR) signaling pathway - cell viability counter screen (AID 1346798); details: PR-UAS-bla HEK293T viability, CellTiter-Glo luminescence, 16 h; series mostly up to 92.4 µM; also: nearly all actives have a fitted effect of over 50% in size
# Summary of the method: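 Luminescence readout (CellTiter-Glo, 30 min, RT) of viability in PR-UAS-bla HEK293T cells exposed to compound and R5020 agonist for 16 hr at 37C, 5% CO2; run in the same wells as the beta-lactamase reporter read.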
# [12] = qHTS assay to identify small molecule agonists of the progesterone receptor (PR) signaling pathway - cell viability counter screen (AID 1346799; calls by dose curve; also: nearly all actives have a fitted effect of over 45% in size); details: PR-UAS-bla HEK293T viability, CellTiter-Glo luminescence, 16 h; series mostly up to 92.4 µM
# Summary of the method: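 HEK293T PR-UAS-bla, 3,000 cells/well, 2% charcoal-stripped FBS; 6 h settle, compound 16 h at 37C/5% CO2; LiveBLAzer 2 h RT, then CellTiter-Glo 30 min RT, luminescence read.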
# [13] = qHTS assay to identify small molecule antagonists of the TGF-beta/Smad signaling pathway - cell viability counter screen (AID 1346824); details: SBE-bla HEK293T viability, CellTiter-Glo luminescence; series mostly up to 76.8 µM; also: nearly all actives have a fitted effect of over 50% in size
# Summary of the method: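 SBE-bla HEK 293T cells, incubated overnight, then compound plus 0.25 ng/mL TGF-beta1 (stock added) for 5 hr at 37 C. Viability was read in the same wells by CellTiter-Glo luminescence after 30 min at room temperature.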
# [14] = qHTS assay to identify small molecule agonists of the TGF-beta/Smad signaling pathway - cell viability counter screen (AID 1346829); details: SBE-bla HEK293T viability, CellTiter-Glo luminescence, 5 h; series mostly up to 76.8 µM; also: top concentration of the series differs between compounds; nearly all actives have a fitted effect of over 45% in size
# Summary of the method: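 CellTiter-Glo luminescence readout; SBE-bla HEK 293T cells, overnight plating, compound 5 hr at 37 C/5% CO2, then bla substrate 2 hr RT, then CellTiter-Glo 30 min RT.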
# [15] = qHTS assay to identify small molecule agonists of the TGF-beta/Smad signaling pathway (AID 1346859; active = well fitted activation curve with a large enough effect in the signal ratio in the repeat runs, not every such curve was filed as active; the % refers to the signal ratio); details: SBE-bla HEK293T, TGF-beta/Smad beta-lactamase reporter, 5 h; series mostly up to 76.8 µM
# Summary of the method: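 Read-out: fluorescence at 460 and 530 nm (405 nm excitation) after a 2 hr room-temperature incubation with beta-lactamase FRET substrate. SBE-bla HEK 293T cells had been treated with test compounds for 5 hr at 37 C.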
# [16] = target: Thyrotropin-releasing hormone receptor (Homo sapiens) (UniProt P34981); test: qHTS assay to identify small molecule antagonists of the thyrotropin-releasing hormone receptor (TRHR) signaling pathway (AID 1346877; active = well fitted inhibition curve with a large enough effect in the repeat runs, not every such curve was filed as active); details: TRHR-HEK293, TRH-induced calcium fluorescence, antagonist mode; series mostly up to 51.3 µM
# Summary of the method: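 TRHR-expressing HEK293 cells were seeded, cultured 18 h at 37 °C, then loaded with calcium dye for 2 h. Compounds were pre-incubated 5 min at room temperature before 1 nM TRH (final) was added, and kinetic fluorescence was recorded for 3 min.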
# [17] = target: Thyrotropin-releasing hormone receptor (Homo sapiens) (UniProt P34981); test: qHTS assay to identify small molecule agonists of the thyrotropin-releasing hormone receptor (TRHR) signaling pathway (AID 1346891; calls by dose curve); details: TRHR-HEK293 calcium fluorescence, agonist mode; series mostly up to 57.6 µM
# Summary of the method: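 HEK293/TRHR cells, 1500 per well, 18 h 37 °C; Ca dye 2 h 37 °C; pin-tool compound addition (agonist mode); kinetic fluorescence 3 min, 1 s reads; 15 concentrations, triplicate.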
# [18] = target: Progesterone receptor (Homo sapiens) (UniProt P06401); test: qHTS assay to identify small molecule antagonists of the progesterone receptor (PR) signaling pathway (AID 1346795; active = well fitted inhibition curve with a large enough effect in the signal ratio in the repeat runs, not every such curve was filed as active; the % refers to the signal ratio; also: potency is read from the fitted curve at half-maximal effect); details: PR-UAS-bla HEK293T, beta-lactamase FRET ratio, 16 h; series mostly up to 92.4 µM
# Summary of the method: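 Beta-lactamase reporter, HEK293T PR-UAS-bla line; 2% charcoal-stripped FBS; 6 hr pre-incubation, 37C/5% CO2. Compound + R5020 1 nM final, 16 hr. LiveBLAzer B/G FRET substrate, 2 hr RT; fluorescence intensity read.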
# [19] = qHTS assay to identify small molecule agonists of the estrogen receptor beta (ER-beta) signaling pathway - cell viability counter screen (AID 1259380); details: ER-beta-bla HEK293T viability, CellTiter-Glo luminescence, 16 h; series mostly up to 92.4 µM; also: nearly all actives have a fitted effect of over 30% in size
# Summary of the method: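 ER-beta-UAS-bla HEK293T cells in medium with 2% charcoal-stripped FBS were preincubated 6 hr at 37C, dosed with compound in DMSO for 16 hr, then after the bla read, CellTiter-Glo was added for 30 min at room temperature; luminescence recorded.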
# [20] = target: Androgen receptor (Homo sapiens) (UniProt P10275); test: qHTS assay to identify small molecule agonists of the androgen receptor (AR) signaling pathway in the presence of an antagonist (AID 1259381; calls by dose curve; also: nearly all actives have a fitted effect of over 15% in size); details: MDA-kb2 MMTV-luciferase, AR agonist + nilutamide, 16 h; series mostly up to 92.4 µM
# Summary of the method: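 MDA-kb2 human breast carcinoma cells carrying an MMTV-luciferase reporter (AR- and GR-responsive) were treated with compounds at 15 concentrations plus 3.0uM final nilutamide for 16hr at 37C without CO2; luminescence was read after ONE-Glo addition.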
# Thyrotropin receptor (Homo sapiens), sequence (P16473 whole entry, looked up): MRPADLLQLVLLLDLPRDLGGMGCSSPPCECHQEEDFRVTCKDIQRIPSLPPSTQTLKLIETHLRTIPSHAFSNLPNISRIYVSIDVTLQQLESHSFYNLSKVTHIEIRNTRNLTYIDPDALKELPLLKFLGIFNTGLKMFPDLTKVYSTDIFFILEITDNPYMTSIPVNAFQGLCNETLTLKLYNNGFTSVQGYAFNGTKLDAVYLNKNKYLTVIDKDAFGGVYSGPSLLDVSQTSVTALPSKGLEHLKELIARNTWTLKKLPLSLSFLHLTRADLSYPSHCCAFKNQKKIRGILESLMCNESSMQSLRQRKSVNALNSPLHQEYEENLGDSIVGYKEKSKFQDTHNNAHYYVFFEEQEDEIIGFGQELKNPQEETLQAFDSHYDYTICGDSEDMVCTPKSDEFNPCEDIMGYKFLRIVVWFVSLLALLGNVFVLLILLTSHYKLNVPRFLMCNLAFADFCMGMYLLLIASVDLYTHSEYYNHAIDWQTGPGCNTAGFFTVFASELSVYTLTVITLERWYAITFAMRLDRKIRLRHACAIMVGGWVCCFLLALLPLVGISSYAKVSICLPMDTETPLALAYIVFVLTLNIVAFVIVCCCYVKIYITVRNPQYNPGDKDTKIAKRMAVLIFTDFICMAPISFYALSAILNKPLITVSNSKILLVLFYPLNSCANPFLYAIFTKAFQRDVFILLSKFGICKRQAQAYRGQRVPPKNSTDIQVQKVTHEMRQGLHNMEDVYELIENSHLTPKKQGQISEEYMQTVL
# Progesterone receptor (Homo sapiens), sequence (P06401 whole entry, looked up): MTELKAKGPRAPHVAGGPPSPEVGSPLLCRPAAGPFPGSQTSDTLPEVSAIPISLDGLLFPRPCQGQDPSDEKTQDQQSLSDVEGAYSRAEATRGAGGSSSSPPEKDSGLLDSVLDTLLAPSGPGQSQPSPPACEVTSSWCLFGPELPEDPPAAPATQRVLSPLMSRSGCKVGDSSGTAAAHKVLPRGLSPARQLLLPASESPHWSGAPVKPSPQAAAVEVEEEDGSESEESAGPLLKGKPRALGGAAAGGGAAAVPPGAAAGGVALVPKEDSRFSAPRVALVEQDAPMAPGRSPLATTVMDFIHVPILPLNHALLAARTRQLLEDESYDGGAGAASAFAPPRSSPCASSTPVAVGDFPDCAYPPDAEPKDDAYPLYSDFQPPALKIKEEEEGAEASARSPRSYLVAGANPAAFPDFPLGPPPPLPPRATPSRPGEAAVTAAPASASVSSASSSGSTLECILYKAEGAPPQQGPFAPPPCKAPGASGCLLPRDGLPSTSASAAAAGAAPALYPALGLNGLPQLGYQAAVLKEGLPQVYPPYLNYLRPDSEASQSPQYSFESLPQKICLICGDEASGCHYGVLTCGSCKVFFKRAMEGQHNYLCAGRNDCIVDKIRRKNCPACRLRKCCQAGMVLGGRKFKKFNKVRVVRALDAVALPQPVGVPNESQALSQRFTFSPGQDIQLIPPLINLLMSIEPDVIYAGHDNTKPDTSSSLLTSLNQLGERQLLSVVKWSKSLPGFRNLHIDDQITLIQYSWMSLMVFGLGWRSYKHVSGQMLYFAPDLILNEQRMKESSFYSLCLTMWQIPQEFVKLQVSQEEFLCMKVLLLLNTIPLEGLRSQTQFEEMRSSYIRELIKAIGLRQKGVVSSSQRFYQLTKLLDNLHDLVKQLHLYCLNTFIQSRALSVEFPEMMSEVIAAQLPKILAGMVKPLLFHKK
# Estrogen receptor (Homo sapiens), sequence (P03372 whole entry, looked up): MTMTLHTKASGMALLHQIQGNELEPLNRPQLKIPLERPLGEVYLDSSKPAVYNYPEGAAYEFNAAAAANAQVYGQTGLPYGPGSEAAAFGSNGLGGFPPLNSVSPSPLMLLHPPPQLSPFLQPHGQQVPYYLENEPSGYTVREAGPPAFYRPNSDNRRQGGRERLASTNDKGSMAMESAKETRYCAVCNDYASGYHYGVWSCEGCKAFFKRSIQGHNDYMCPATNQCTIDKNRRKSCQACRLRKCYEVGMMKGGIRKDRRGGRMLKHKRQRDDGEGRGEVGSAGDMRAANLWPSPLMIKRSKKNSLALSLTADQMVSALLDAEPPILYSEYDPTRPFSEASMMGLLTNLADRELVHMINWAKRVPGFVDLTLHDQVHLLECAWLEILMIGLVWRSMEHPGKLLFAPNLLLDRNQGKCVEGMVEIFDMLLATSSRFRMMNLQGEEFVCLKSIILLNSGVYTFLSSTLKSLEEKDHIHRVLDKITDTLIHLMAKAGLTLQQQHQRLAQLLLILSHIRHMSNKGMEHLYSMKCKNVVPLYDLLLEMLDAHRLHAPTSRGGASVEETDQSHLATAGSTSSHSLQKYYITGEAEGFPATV
# Estrogen receptor beta (Homo sapiens), sequence (Q92731 whole entry, looked up): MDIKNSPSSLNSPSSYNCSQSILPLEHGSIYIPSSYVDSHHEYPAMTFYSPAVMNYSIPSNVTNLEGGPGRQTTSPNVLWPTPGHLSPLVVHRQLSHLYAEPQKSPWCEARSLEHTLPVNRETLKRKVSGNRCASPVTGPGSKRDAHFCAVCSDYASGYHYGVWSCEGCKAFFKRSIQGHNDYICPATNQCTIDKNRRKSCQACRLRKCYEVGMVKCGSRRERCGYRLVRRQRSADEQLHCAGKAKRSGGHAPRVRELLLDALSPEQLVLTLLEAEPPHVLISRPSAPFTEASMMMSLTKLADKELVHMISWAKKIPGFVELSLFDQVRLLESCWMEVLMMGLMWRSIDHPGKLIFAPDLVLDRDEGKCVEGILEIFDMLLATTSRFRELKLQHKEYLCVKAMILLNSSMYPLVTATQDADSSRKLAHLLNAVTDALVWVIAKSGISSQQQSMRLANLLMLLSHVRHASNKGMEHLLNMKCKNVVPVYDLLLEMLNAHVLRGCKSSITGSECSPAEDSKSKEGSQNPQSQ
# Thyrotropin-releasing hormone receptor (Homo sapiens), sequence (P34981 whole entry, looked up): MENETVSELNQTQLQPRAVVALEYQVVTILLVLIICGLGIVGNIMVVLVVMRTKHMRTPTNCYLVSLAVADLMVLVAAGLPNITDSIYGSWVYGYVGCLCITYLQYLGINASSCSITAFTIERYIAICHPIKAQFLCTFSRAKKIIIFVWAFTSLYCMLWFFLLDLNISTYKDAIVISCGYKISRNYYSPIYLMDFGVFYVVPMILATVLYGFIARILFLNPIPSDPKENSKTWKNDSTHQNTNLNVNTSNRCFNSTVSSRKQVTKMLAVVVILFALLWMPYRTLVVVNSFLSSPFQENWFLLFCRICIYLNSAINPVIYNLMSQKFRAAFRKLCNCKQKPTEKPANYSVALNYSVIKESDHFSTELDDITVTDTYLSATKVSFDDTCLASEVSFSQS
# Androgen receptor (Homo sapiens), sequence (P10275 whole entry, looked up): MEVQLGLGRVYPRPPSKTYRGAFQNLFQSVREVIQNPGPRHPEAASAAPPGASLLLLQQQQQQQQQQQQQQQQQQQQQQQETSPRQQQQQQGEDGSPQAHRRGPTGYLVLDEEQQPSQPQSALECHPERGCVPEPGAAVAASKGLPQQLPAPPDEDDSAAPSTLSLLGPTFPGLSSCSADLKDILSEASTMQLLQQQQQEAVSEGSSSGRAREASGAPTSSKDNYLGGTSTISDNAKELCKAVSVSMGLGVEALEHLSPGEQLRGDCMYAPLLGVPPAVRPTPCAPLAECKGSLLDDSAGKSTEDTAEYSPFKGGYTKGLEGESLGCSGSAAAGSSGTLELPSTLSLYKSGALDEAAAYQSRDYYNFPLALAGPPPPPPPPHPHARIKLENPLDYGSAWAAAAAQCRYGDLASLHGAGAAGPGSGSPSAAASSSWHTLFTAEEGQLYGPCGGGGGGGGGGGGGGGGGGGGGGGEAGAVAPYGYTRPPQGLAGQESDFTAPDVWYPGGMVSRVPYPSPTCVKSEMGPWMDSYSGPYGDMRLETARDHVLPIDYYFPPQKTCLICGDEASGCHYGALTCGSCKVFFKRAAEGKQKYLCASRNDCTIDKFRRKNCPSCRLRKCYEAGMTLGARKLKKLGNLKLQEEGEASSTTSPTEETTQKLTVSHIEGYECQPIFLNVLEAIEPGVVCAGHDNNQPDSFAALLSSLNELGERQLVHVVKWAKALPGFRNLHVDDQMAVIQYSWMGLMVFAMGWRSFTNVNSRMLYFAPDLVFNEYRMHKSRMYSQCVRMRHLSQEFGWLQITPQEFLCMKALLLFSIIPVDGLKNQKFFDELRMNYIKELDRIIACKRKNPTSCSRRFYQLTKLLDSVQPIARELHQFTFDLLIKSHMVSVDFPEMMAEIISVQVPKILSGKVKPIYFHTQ
Compound,Potency [1],Potency [2],Potency [3],Potency [4],outcome [5],Potency [6],outcome [7],outcome [8],Potency [9],Potency [10],outcome [11],outcome [12],outcome [13],outcome [14],outcome [15],outcome [16],outcome [17],Potency [18],Potency [19],Potency [20]
CC(C)(C)c1cc(Cc2cc(C(C)(C)C)c(O)c(C(C)(C)C)c2)cc(C(C)(C)C)c1O,inactive,inactive,inactive,inactive,inactive,inactive,inactive,inactive,inactive,inactive,inactive,inactive,inactive,inactive,inactive,inactive,inactive,,,
CC(C)OP(=O)(CP(=O)(OC(C)C)OC(C)C)OC(C)C,inactive and 1.19 µM (active),inactive,inactive,inactive,inactive,inactive,,,inactive,inactive,inactive,inactive,inactive,inactive,inactive,inactive,inactive,inactive,,
CN1C(=O)CC[C@H]1c1cccnc1,inactive,inactive,inactive,,inactive,,inactive,inactive,inactive,inactive,inactive,inactive,inactive,inactive,inactive,inactive,inactive,,,
C=CCc1ccc(OC)c(OC)c1,inactive,inactive,,inactive,inactive,,inactive,inactive,inactive,,inactive,inactive,inactive,inactive,inactive,,,,,
CC(CCO)CC(C)(C)C (configuration not stated),inactive,inactive,inactive,inactive,inactive,inactive,inactive,inactive,inactive,inactive,inactive,inactive,inactive,inactive,inactive,inactive,inactive,inactive,inactive,inactive
CCCCOC(=O)c1ccc(N)cc1,inactive,inactive,,inactive,inactive,inactive,inactive,inactive,inactive,inactive,inactive,inactive,inactive,inactive,inactive,inactive,inactive,,,
CCOC(=O)n1ccn(C)c1=S,inactive,inactive,inactive,,inactive,inactive,inactive,inactive,inactive,inactive,inactive,inactive,inactive,inactive,inactive,,,,inactive,
C=CC(C)CCCC(C)(C)O (configuration not stated),inactive,54.4 µM (active) and inactive,inactive,,inactive,inactive,inactive,inactive,inactive,inactive,inactive,inactive,inactive,inactive,inactive,,,inactive,inactive,
Nc1ccc(Cl)c(N)c1,inactive,inactive,,inactive,inactive,inactive,inactive,inactive,inactive,inactive,inactive,inactive,inactive,inactive,inactive,,,inactive,,
NCCN1CCNCC1,inactive,inactive,inactive,,inactive,inactive,inactive,inactive,inactive,inactive,inactive,inactive,inactive,inactive,inactive,,,,,
C[C@]12CC[C@@H]3c4ccc(O)cc4CC[C@H]3[C@@H]1C[C@@H](O)[C@@H]2O,13.7 µM (active) and 5.96 µM (active),4.3 nM (active) and 3 nM (active),,inactive,inactive,,inactive,inactive,inactive,inactive,inactive,inactive,inactive,inactive,inactive,,,,,
C=C(C)[C@H]1CC=C(C)C(=O)C1,inactive,inactive,,inactive,inactive,,inactive,inactive,inactive,inactive,inactive,inactive,inactive,inactive,inactive,,,inactive,inactive,
CN(C)c1ccc(Cc2ccc(N(C)C)cc2)cc1,inactive,inactive,,inactive,inactive,,inactive,inactive,inactive,inactive,inactive,,inactive,inactive,inactive,inactive,inactive,inactive,,
CCCCC(C=O)CC (configuration not stated),inactive,inactive,,inactive,inactive,inactive,inactive,inactive,inactive,inactive,inactive,inactive,inactive,inactive,inactive,inactive,inactive,inactive,inactive,
CCCCCCCCCCCCCCCCO,inactive,inactive,inactive,inactive,inactive,inactive,inactive,inactive,inactive,inactive,inactive,inactive,inactive,inactive,inactive,inactive,inactive,,inactive,
CC(CCl)OP(=O)(OC(C)CCl)OC(C)CCl (configuration not stated),inactive,inactive,,inactive,inactive,inactive,inactive,inactive,inactive,inactive,inactive,inactive,inactive,inactive,inactive,inactive,inactive,54.6 µM (active),,
